Inhibition data for 40 compounds are collected here from PubChem BioAssay.

A number with no mark means an inactive call. The rule behind the calls is not given here.

Sequence of Pantothenate synthetase (Mycobacterium tuberculosis (strain ATCC 25618 / H37Rv)) (P9WIL5 whole entry, looked up): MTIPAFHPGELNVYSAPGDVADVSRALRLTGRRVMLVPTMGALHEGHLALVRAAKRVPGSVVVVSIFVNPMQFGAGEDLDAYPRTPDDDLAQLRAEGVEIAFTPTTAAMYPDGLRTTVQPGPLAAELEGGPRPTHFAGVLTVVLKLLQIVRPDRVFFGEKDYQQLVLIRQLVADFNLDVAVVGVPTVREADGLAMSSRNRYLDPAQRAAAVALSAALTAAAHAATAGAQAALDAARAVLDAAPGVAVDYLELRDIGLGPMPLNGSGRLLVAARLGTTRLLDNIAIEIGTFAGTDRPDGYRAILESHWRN

The assay addresses Pantothenate synthetase (Mycobacterium tuberculosis (strain ATCC 25618 / H37Rv)) (UniProt P9WIL5). Description: Recombinant Mtb pantothenate synthetase (PanC) inhibitors, coupled enzyme, confirmatory (AID 375).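 Note: 0% = full reaction with vehicle and 100% = no enzyme background.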 The settings on record: coupled enzyme assay; at 10 µM, stronger effect = higher value.
As to `N#C/C(=C(/O)COC(=O)CCC1CCCCC1)c1nc2ccccc2[nH]1`, the inhibition (usually how much of the control response was suppressed) was 6%.

On to `COc1ccc(/C(O)=C2/C(=O)C(=O)N(Cc3cccnc3)C2c2ccncc2)cc1F` (stereo not given), for which the inhibition was 4%.

Consider `O=c1cc(CSc2ccccn2)c2ccccc2[nH]1`, for which the inhibition is 3%.

As to `CCc1nnc2sc(-c3cc(-c4ccccc4)nc4ccccc34)nn12`, the inhibition is 3%.

On to `COCCn1c(=O)[nH]c2cc(C(=O)N3CCN(c4ccccc4OC)CC3)ccc2c1=O`, for which the inhibition is 2%.

On to `O=C(c1ccc(Cl)cc1)N(Cc1cccs1)C1CCS(=O)(=O)C1` (stereo not given), for which the inhibition was 0%.

On to `O=C(CSc1nc2ccccc2c(=O)n1Cc1ccco1)NCc1ccccc1`, for which the inhibition is 2%.

With `COc1ccc(-c2nsc(SCC(=O)Nc3cc(C)on3)n2)cc1`, the inhibition was 0%.

`CCOC(=O)N1CCN(C(=O)c2cccn3c(=O)c4sccc4nc23)CC1`: the inhibition was 0%.

As for `CC(=O)c1cc(F)c(N2CCN(C(=O)Cc3ccccc3)CC2)cc1C`, the inhibition was 0%.

Take `c1ccc(-c2ccc(-c3ccccn3)nn2)nc1`: the inhibition is 8%.

For `CCN(CC(=O)Nc1c(C(=O)OC)[nH]c2ccccc12)c1ccc2c(c1)OCO2`, the inhibition was 5%.

`CC1Cc2ccccc2N1C(=O)COC(=O)Cn1nnc(-c2ccccc2)n1` (stereo not given): the inhibition is 13%.

As for `CCN1CCc2c(C#N)c(N3CCCCC3)nc(NCc3ccccc3)c2C1`, the inhibition was 0%.

`CCOC(=O)C1CCN(Cc2c(O)ccc3ccccc23)CC1`: the inhibition is 1%.

On to `O=C1c2ccccc2C(=O)N1CCN1CCCCC1`, for which the inhibition was 7%.

With `CN(C(=O)C(Cl)Cl)c1ccc(OC(=O)c2ccco2)cc1`, the inhibition was 7%.

Regarding `COc1ccc(OCCOC(=O)c2cccc(-n3cnnn3)c2)cc1`, the inhibition is 0%.

Take `CSc1nnc2n(CCc3ccccc3)c(=O)c3c4c(sc3n12)CCCC4`: the inhibition is 2%.

As for `COc1ccc(-n2c(SCC(=O)Nc3ccc(C(=O)O)cc3)nnc2-c2cccs2)cc1`, the inhibition is 0%.

In the case of `O=S1(=O)C=C(Sc2nnc(-c3ccccc3)o2)c2ccccc21`, the inhibition was 3%.

Consider `CCN(CCCc1ccccc1)CCCc1ccccc1`, for which the inhibition is 0%.

Turning to `Cc1c(C(=O)Nc2ccncc2)oc2c1C(=O)CC(C)(C)C2`, the inhibition was 5%.

As for `CN(C1CCCCC1)S(=O)(=O)c1ccc(NC(=O)c2ccco2)cc1`, the inhibition was 0%.

Consider `COc1ccccc1-n1c(=O)[nH]c2c(C(N)=O)nc(CC(C)C)nc21`, for which the inhibition is 0%.

As to `O=C(N1CCCCCC1)N1CCN(S(=O)(=O)N2CCCCC2)CC1`, the inhibition is 0%.

For the compound `Cc1ccc(-c2nnn(CC(=O)N(CC(=O)NC3CCCCC3)c3cnc4ccccc4c3)n2)o1`, the inhibition was 8%.

Regarding `COc1cc2c(cc1NC(=O)CSc1nnc(Cc3cccs3)n1C)oc1ccccc12`, the inhibition was 6%.

As for `CCCc1ccccc1OCCNC(C)=O`, the inhibition is 3%.

As to `O=C1NC(=O)C(CC(=O)N(Cc2ccco2)C2(C(=O)NC3CCCC3)CCCCC2)N1` (stereo not given), the inhibition was 0%.

Turning to `COc1cccc(NC(=O)C2CCCN(S(=O)(=O)c3cccc4cccnc34)C2)c1` (stereo not given), the inhibition is 0%.

With `Cc1ccccc1CN1CCN(CC(=O)NCc2ccccc2)C1=O`, the inhibition was 2%.

For the compound `N=c1sc2ccccc2n1-c1ccccc1`, the inhibition is 3%.

Take `CCOc1ccccc1OCC(=O)NCc1ccco1`: the inhibition was 0%.

With `CCOC(=O)N1CCN(c2cc(=O)n(-c3ccc(OCC)cc3)c(=O)[nH]2)CC1`, the inhibition was 5%.

As to `O=C(CCN1CCN(c2ccc(F)cc2)CC1)Nc1ccccc1F`, the inhibition was 1%.

On to `CCOC(=O)c1cccc(NC(=O)Cn2cnc3c2c(=O)n(C)c(=O)n3C)c1`, for which the inhibition is 4%.

`COc1ccc(Oc2c(C)oc3cc(OC(=O)N4CCOCC4)ccc3c2=O)cc1`: the inhibition is 3%.

As for `O=C(c1ccco1)N1CCN(C2=NS(=O)(=O)c3ccccc32)CC1`, the inhibition is 0%.

On to `CCNC(=O)N(C(=O)NCC)n1c(C)nnc1C`, for which the inhibition is 0%.
